Measurements reported in PubChem BioAssay.
The source made the active and inactive calls.

Assays:
[1] = E. coli DRC41 culture turbidity changes, primary screen, E. coli filamentation inducer project, strain DRC41, OD650, 48 h (AID 1152);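 also: E. coli MC1000 strain DRC41 lacking acrAB efflux pump and sulA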; conditions: E. coli DRC41 (acrAB sulA), higher = more signal, called active from +8 up or from −8 down
[2] = small-molecule binders of probe aLefty1, primary screen, biochemical, small-molecule microarray, 635/667 nm fluorescence (AID 1153); conditions: higher = more signal;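 also: score merges spot fluorescence with signal-to-noise ratio from the scanned slide images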
[3] = PSAC antagonists in infected red cells, primary screen, cell-based, P. falciparum Indochina, OD700, 1 h (AID 1154); conditions: P. falciparum Indochina infected RBC osmotic lysis, higher = more signal, called active from +8 up or from −8 down
[4] = PSAC antagonists in infected red cells, primary screen, cell-based, P. falciparum Indochina, OD700, 2 h (AID 1155);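 also: lysis reports solute entry through the parasite surface anion channel PSAC; channel blockers reduce lysis of infected cells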; conditions: P. falciparum Indochina infected erythrocytes, osmotic lysis OD700; higher = more signal, called active from +8 up or from −8 down
[5] = osmotic lysis modulators in infected erythrocytes, primary screen, PSAC antagonist project, cell-based, P. falciparum Indochina, OD700, 3 h (AID 1156); conditions: higher = more signal, called active from +8 up or from −8 down
[6] = PSAC antagonists in infected red cells, primary screen, cell-based, P. falciparum Indochina, OD700, 18 h (AID 1157); conditions: P. falciparum Indochina infected erythrocytes, osmotic lysis OD700, 18 h; higher = more signal, called active from +8 up or from −8 down
[7] = modulators of S6 phosphorylation in cells, primary screen, cell-based, A549, cytoblot, luminescence, serum-stimulated (AID 1158); conditions: A549 phospho-S6 cytoblot, 5 h, higher = more signal;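 also: serum-stimulated A549 lung adenocarcinoma cells; signal is phosphorylated S6 detected by cytoblot immunostaining with HRP secondary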
[8] = target: NADPH oxidase 2 (Homo sapiens) (UniProt P04839); experiment: NOX2-dependent H2O2 signal modulators, primary screen, NOX inhibitor project, cell-based, HEK293-NOX2, PMA-stimulated, Amplex Red fluorescence (AID 1159); conditions: 45 min, higher = more signal, called active from +8 up or from −8 down; also: test concentration not given here
Sequence of NADPH oxidase 2 (Homo sapiens) (P04839 whole entry, looked up): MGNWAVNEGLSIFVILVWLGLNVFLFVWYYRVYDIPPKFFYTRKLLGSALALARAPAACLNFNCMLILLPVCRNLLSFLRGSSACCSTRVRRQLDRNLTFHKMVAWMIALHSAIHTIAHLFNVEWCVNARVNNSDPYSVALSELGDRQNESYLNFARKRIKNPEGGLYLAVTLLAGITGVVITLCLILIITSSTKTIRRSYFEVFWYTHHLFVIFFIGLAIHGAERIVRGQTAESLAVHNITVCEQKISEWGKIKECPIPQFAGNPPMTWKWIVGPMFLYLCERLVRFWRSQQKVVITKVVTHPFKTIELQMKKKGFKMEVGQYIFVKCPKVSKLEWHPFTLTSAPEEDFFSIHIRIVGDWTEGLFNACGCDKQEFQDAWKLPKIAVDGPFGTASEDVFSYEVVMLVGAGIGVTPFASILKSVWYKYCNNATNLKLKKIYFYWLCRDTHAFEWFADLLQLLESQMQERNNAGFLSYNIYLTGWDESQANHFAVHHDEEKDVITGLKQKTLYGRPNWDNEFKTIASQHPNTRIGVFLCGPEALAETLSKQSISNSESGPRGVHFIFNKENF

[9] = target: NADPH oxidase 4 (Homo sapiens) (UniProt Q9NPH5); experiment: NOX4-dependent H2O2 signal modulators, primary screen, NOX inhibitor project, cell-based, HEK293-NOX4, tetracycline-induced, Amplex Red fluorescence (AID 1160); conditions: 45 min, higher = more signal, called active from +8 up or from −8 down
Sequence of NADPH oxidase 4 (Homo sapiens) (Q9NPH5 whole entry, looked up): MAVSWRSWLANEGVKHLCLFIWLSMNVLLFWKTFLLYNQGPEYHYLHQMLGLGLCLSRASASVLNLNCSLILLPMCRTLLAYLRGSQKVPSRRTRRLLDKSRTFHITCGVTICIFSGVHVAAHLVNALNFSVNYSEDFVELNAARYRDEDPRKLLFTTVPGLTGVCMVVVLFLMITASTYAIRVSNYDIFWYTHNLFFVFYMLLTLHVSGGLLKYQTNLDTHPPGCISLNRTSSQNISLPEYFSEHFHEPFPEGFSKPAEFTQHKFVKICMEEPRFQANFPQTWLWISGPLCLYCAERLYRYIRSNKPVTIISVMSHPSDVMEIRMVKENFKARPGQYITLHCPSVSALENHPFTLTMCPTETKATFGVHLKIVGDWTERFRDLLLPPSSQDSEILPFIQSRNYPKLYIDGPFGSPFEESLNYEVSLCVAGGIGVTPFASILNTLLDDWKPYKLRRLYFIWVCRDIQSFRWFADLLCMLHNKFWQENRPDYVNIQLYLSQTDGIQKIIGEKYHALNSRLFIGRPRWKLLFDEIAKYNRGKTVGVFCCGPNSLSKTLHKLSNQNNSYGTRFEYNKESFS

[10] = target: NADPH oxidase 5 (Homo sapiens) (UniProt Q96PH1); experiment: NOX5-dependent H2O2 signal modulators, primary screen, NOX inhibitor project, cell-based, HEK293-NOX5, Amplex Red fluorescence (AID 1161); conditions: HEK293-NOX5, ionomycin, 45 min, higher = more signal
Sequence of NADPH oxidase 5 (Homo sapiens) (Q96PH1 whole entry, looked up): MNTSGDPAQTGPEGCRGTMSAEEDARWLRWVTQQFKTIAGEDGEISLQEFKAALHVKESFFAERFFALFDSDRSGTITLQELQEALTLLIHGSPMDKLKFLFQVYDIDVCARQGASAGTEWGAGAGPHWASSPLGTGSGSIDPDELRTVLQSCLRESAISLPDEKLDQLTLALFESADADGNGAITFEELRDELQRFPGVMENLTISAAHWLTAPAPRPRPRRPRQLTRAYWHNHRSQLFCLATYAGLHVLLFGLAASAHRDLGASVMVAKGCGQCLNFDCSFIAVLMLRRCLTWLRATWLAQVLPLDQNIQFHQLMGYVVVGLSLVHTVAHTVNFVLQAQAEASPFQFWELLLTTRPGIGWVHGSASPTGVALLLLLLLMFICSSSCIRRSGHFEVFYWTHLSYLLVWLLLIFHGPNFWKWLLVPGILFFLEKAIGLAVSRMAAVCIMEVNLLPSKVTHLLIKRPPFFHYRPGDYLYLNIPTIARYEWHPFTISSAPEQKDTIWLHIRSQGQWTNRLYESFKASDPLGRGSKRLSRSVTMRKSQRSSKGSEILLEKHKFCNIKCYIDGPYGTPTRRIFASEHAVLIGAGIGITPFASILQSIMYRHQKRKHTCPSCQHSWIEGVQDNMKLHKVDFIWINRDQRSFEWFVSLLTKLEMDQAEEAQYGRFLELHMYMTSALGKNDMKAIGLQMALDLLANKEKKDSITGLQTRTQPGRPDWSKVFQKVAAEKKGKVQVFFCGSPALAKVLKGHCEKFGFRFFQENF

[11] = A549 cell viability effects, profiling panel, calcein-AM fluorescence, 48 h, basal (AID 1162); conditions: higher = more signal; also: test concentration not given here
[12] = adipocyte viability effects, profiling panel, cell-based, 3T3-L1 adipocytes, calcein-AM fluorescence, 48 h, basal (AID 1163); conditions: 3T3-L1 adipocytes viability, higher = more signal; also: test concentration not given here
[13] = HepG2 cell viability effects, profiling panel, calcein-AM fluorescence, 48 h, basal (AID 1164); conditions: higher = more signal; also: test concentration not given here
[14] = MM1S cell viability effects, profiling panel, calcein-AM fluorescence, 48 h, basal (AID 1165); conditions: higher = more signal;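 also: viability of MM1S multiple myeloma cells under basal unstimulated conditions; test concentration not given here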
[15] = basal RPMI8226 viability, no added stimulus, profiling panel, cell-based, calcein-AM fluorescence, 48 h, PK04 Diversity Set (AID 1166); conditions: RPMI8226 myeloma viability, higher = more signal;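 also: cells grown under basal conditions without added stimulus; test concentration not given here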
[16] = basal HepG2 mitochondrial membrane potential changes, profiling panel, cell-based, JC-1 fluorescence, 24 h, 100 nL compound (AID 1167); conditions: higher = more signal; also: test concentration not given here
[17] = basal 3T3-L1 adipocyte mitochondrial potential changes, profiling panel, cell-based, JC-1 fluorescence, 3T3-L1 adipocytes, 24 h, 100 nL compound (AID 1168); conditions: JC-1 mitochondrial fluorescence, higher = more signal, called active from +8 up or from −8 down; also: test concentration not given here
[18] = basal RPMI8226 mitochondrial membrane potential changes, profiling panel, cell-based, JC-1 fluorescence, 24 h, 100 nL compound (AID 1169); conditions: RPMI8226 myeloma, JC-1 mitochondrial potential fluorescence, higher = more signal; also: test concentration not given here
[19] = basal MM1S mitochondrial membrane potential changes, profiling panel, cell-based, JC-1 fluorescence, 24 h, 100 nL compound (AID 1170); conditions: higher = more signal; also: test concentration not given here
[20] = A549 lung cancer cell viability effects, profiling panel, resazurin fluorescence, 24 h, PK04 Diversity Set (AID 1171); conditions: higher = more signal, called active from +8 up or from −8 down; also: test concentration not given here

SMILES	z-score [1]	composite z-score [2]	z-score [3]	z-score [4]	z-score [5]	z-score [6]	z-score [7]	z-score [8]	z-score [9]	z-score [10]	z-score [11]	z-score [12]	z-score [13]	z-score [14]	z-score [15]	z-score [16]	z-score [17]	z-score [18]	z-score [19]	z-score [20]
COC(=O)[C@]1(CCC(=O)OC(C)(C)C)N=C(c2ccc(OCCCO)cc2)O[C@@H]1c1ccccc1	0.687 (inactive)	0.765	27.7 (active)	27.2 (active)	0.0027 (inactive)	5.02 (inactive)	-0.406	-1.93 (inactive)	0.178 (inactive)	-1.16	-1.32	0.899	-1.08	-3.43	-3.1	-2.23	-0.205 (inactive)	-0.734	0.903	-1.99 (inactive)
C#CCOc1ccc(C[C@@H](C(=O)OC)N(CC#C)[C@@H](/C=C/C2CC2)[C@H](O)Cc2ccccc2)cc1	-1.04 (inactive)	-0.101	1.7 (inactive)	0.135 (inactive)	-0.173 (inactive)	-0.111 (inactive)	-0.138	-0.0591 (inactive)	0.763 (inactive)	-0.732	-1.05	-0.303	-2.42	-2.3	-2.19	-1.15	-0.00867 (inactive)	-0.79	-0.524	0.313 (inactive)
C=CC1c2cc(O)c(OC)cc2CCN1Cc1cccc(OC(F)(F)F)c1 (stereo not given)	0.277 (inactive)	0.123	5.32 (inactive)	0.544 (inactive)	0.2 (inactive)	0.451 (inactive)	-0.318	-4.69 (inactive)	-2.9 (inactive)	-4.4	-1.97	0.566	-3.19	-3.18	-2.2	-2.6	-0.604 (inactive)	-0.752	-1.85	-0.821 (inactive)
O=C1C2C=CC(C(O)c3ccc(F)cc3)N(Nc3ccc([N+](=O)[O-])cc3)C2C(=O)N1c1ccccc1 (stereo not given)	-1.01 (inactive)	0.129	19.7 (active)	3.8 (inactive)	0.721 (inactive)	1.22 (inactive)	-0.454	-0.95 (inactive)	-2.96 (inactive)	-1.91	-0.755	-0.376	0.679	-0.06	-0.313	-0.382	-0.287 (inactive)	-0.403	-0.977	0.68 (inactive)
CC1CC/C=C\[C@H]2OC34C=CCN(Cc5ccccc5)C(=O)[C@H]3N(C(C)CO)C(=O)[C@@H]4C2C(=O)O1 (stereo not given in full)	0.537 (inactive)	-0.0984	0.16 (inactive)	0.365 (inactive)	1.8 (inactive)	0.425 (inactive)	-0.0395	0.799 (inactive)	-0.657 (inactive)	1.27	0.278	-0.979	0.679	0.998	-0.182	0.554	0.219 (inactive)	1.11	0.741	0.418 (inactive)
O=C1NC(=O)C2C1C=CC(C(O)C=Cc1ccc([N+](=O)[O-])cc1)N2Nc1ccc(Cl)cc1Cl (stereo not given)	-2.11 (inactive)	0.501	10.1 (active)	2.46 (inactive)	2.09 (inactive)	1.66 (inactive)	-1	-0.82 (inactive)	-6 (inactive)	-1.45	-0.352	-0.122	-0.3	-1.47	-1.4	-0.5	-0.726 (inactive)	-1.02	-0.873	-0.428 (inactive)
COC(=O)[C@@]1(CCC(=O)OC(C)(C)C)N=C(c2ccc(OCCCO)cc2)O[C@H]1c1ccccc1	-1.12 (inactive)	-0.009	26 (active)	14.9 (active)	2.32 (inactive)	1.89 (inactive)	0.197	-2.39 (inactive)	-0.204 (inactive)	-2.57	-1.68	0.673	-0.968	-2.83	-2.83	-2.01	-0.306 (inactive)	-1.1	0.558	-1.8 (inactive)
COC(=O)[C@@]1(Cc2ccc(OC)cc2)[C@H]2c3cc(C(=O)N4CCCC4)n(Cc4nc5ccccc5[nH]4)c3C[C@H]2CN1C(=O)c1ccccc1	-0.945 (inactive)	0.388	6.92 (inactive)	1.2 (inactive)	2.04 (inactive)	1.03 (inactive)	-0.0242	-0.034 (inactive)	-0.0265 (inactive)	-3.27	-0.43	0.685	-0.44	-2.01	-2.35	-0.128	-0.773 (inactive)	-0.764	-0.816	0.161 (inactive)
CC(C)CNC(=O)[C@@]1(Cc2ccccc2I)c2ccccc2C(=O)N(Cc2ccccc2C(F)(F)F)[C@H]1c1ccc(CO)cc1	0.0655 (inactive)	-0.103	1.23 (inactive)	0.161 (inactive)	0.649 (inactive)	0.525 (inactive)	-0.146	0.285 (inactive)	0.0405 (inactive)	0.401	-0.942	-0.716	-0.0693	-0.722	-0.548	0.081	0.752 (inactive)	-0.844	-0.167	-0.328 (inactive)
COC(=O)c1c(CC[C@@H](CO)NC(=O)N[C@@H](Cc2ccccc2)Cn2cc(-c3ccccn3)nn2)oc(C(=O)N2CCOCC2)c1C(=O)OC	-0.55 (inactive)	0.149	0.179 (inactive)	0.571 (inactive)	0.521 (inactive)	0.729 (inactive)	0.291	-1.76 (inactive)	-0.4 (inactive)	-1.88	0.122	0.17	-1.31	0.527	0.642	-0.105	0.0526 (inactive)	-0.652	-0.0834	0.765 (inactive)
C=C(/C(=C/C[C@H](OC(=O)c1ccncc1)c1ccc(OCCO)cc1)c1cc(C(=O)OC)ccc1OC)C(C)C	0.936 (inactive)	0.0455	14.5 (active)	1.19 (inactive)	1.29 (inactive)	-1.07 (inactive)	0.622	-1.78 (inactive)	-0.754 (inactive)	-2.43	0.0699	1.62	-0.274	-0.158	-1.9	0.751	0.111 (inactive)	-0.143	0.503	0.827 (inactive)
COc1ccc([C@H]2C[C@H]3C(Br)=C[C@@]2(CO)C(=O)[C@]32CO2)cc1	-0.532 (inactive)	-0.144	-0.0473 (inactive)	0.316 (inactive)	-0.231 (inactive)	-0.039 (inactive)	-0.578	0.24 (inactive)	0.624 (inactive)	-0.268	-0.0583	-0.335	-0.898	-2.71	-0.106	-2.76	0.134 (inactive)	-0.401	-1.09	0.417 (inactive)
O=C1OCC=C[C@H]2OC34C=CCN(Cn5nnc6ccccc65)C(=O)[C@H]3N(CCCCCO)C(=O)[C@@H]4[C@@H]12 (stereo not given in full)	0.911 (inactive)	-0.418	0.896 (inactive)	0.212 (inactive)	1.11 (inactive)	0.383 (inactive)	-0.433	1.95 (inactive)	0.223 (inactive)	1.32	-0.382	0.188	-0.609	0.823	0.903	-0.0737	-0.135 (inactive)	0.205	0.183	-0.301 (inactive)
C=C(CCCC)/C(=C/C[C@H](OC(=O)c1ccncc1)c1ccc(OCCO)cc1)c1cc(C(=O)OC)ccc1OC	0.695 (inactive)	-0.103	20.9 (active)	1.88 (inactive)	2.24 (inactive)	-0.722 (inactive)	0.769	-1.96 (inactive)	-1.3 (inactive)	-2.54	-0.154	1.55	-0.754	-1.47	-2.56	1.22	0.0667 (inactive)	-0.281	-0.93	0.54 (inactive)
COCCOC(=O)N1C(=O)[C@@]2(c3ccccc31)[C@H](C(=O)N1CCc3cc(OC)c(OC)cc3C1)[C@H]1C(=O)O[C@H](c3ccccc3)[C@H](c3ccccc3)N1[C@@H]2c1ccc(O)cc1	3.04 (inactive)	-0.0186	0.927 (inactive)	-0.751 (inactive)	-0.965 (inactive)	-1.93 (inactive)	2.38	0.571 (inactive)	0.549 (inactive)	1.2	2.4	1.1	1.76	0.275	0.0454	0.218	0.743 (inactive)	-0.69	0.0766	-0.223 (inactive)
CCCC(=O)N(CCc1c[nH]c2ccccc12)[C@@H]1CC(C(=O)NCCO)=C[C@H](Oc2c(I)cc(CO)cc2OC)[C@H]1O	1.57 (inactive)	-0.275	13.2 (active)	1.47 (inactive)	2.04 (inactive)	0.501 (inactive)	0.968	-0.674 (inactive)	1.07 (inactive)	1.16	0.0593	-0.0939	0.0635	0.704	0.0598	0.149	-0.937 (inactive)	-0.178	-1.49	-0.558 (inactive)
Cc1ccc(S(=O)(=O)N2C[C@@H](C(=O)O)[C@H](Sc3ccccc3)C[C@H]2c2ccccc2)cc1	-1.37 (inactive)	0.409	1.7 (inactive)	0.932 (inactive)	0.369 (inactive)	0.806 (inactive)	-0.33	1.63 (inactive)	0.111 (inactive)	1.73	-1.21	-0.27	-0.721	-0.279	-0.45	-0.654	-0.883 (inactive)	0.588	0.319	0.111 (inactive)
